Only some compounds are listed: those with a hit (about 3.8% of all), similar ones and a draw of the others.
VDR inh – vitamin D3 receptor (human) inhibition; P11473; VDR-SRC2-3 peptide fluorescence polarization, 2 h; Potency, µM, for inactives: max response, negative = inhibition, hits mostly inhibitors; 400,000 compounds, 0.93% hits; note: potency is the fitted concentration of half-maximal effect; % is set by controls: 0 for no effect and ±100 for the full control effect
Target sequence (P11473 whole entry, looked up): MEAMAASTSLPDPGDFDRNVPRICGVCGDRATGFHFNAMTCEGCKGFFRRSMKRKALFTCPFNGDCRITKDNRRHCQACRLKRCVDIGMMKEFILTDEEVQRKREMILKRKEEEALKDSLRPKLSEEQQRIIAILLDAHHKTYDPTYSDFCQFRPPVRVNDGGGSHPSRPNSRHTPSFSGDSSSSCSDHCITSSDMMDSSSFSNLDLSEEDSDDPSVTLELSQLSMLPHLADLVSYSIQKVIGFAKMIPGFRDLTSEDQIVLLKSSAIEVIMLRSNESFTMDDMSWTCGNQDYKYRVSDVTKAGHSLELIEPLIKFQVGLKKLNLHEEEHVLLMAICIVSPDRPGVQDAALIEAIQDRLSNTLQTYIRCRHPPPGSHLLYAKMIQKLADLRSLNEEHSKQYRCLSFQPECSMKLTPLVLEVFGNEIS
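VDR–SRC2-3 interaction, FP format. Cmpds 23 nl via pintool, brief spin, 2 h ambient incubation.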
KCNH2 3.1 block – blocks the human KCNH2 3.1 channel isoform; U2OS KCNH2 3.1, thallium flux FluxOr; stronger effect = lower value; 340,000 compounds, 0.95% hits; AID 720553; activity change, % (tested at about 1.8 µM);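 active = maximum activity change below -70%; inconclusive = maximum activity change from -70% to -50%; inactive = maximum activity change above -50%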;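 note: thallium influx rate constant from kinetic fluorescence after stimulation buffer; % is set by controls: 0 for no effect and ±100 for the full control effect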
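Virally transduced U2OS (3.1 isoform, 4 h infection in dark at RT) → overnight 37 C → FluxOr + Red40 in HBSS/HEPES, 45 min → stimulation buffer, 2 min kinetic read → rate constant vs DMSO controls.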
hERG WT inh – inhibitors of human wildtype KCNH2 potassium channel; Q12809; U2OS, BacMam KCNH2, thallium flux FluxOr; stronger effect = lower value; activity change, % at 1.84 µM; 340,000 compounds, 0.37% hits;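 active = maximum activity change below -70%; inconclusive = maximum activity change between -70% and -50%; inactive = maximum activity change above -50%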; note: % is set by controls: 0 for no effect and ±100 for the full control effect
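U2OS cells were transduced with wild-type KCNH2 virus (2.03 x 10^8 / mL) for 4 h at room temperature, then cultured overnight at 37 C. Thallium flux was read with FluxOr dye. Rate constants were normalized to DMSO controls.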
MBNL1-CUG inh – blocks human MBNL1 binding to CUG repeat RNA; Q9NR56; Potency, µM (doses to about 57.5 µM), inactives show at the highest dose activity change, negative = inhibition, usual class: inhibitors; TR-FRET MBNL1-His/biotin-(CUG)12 binding, 665/545 ratio; 280,000 compounds, 0.036% hits; active = well fitted inhibition curve with a large enough effect in the signal ratio, with a control signal flat, not every such curve was filed as active; inconclusive = small, poorly fitted or top-dose-only effect, or effect the other way, or a change in a side signal; inactive = no such curve, though single readings can be large or run the other way; the % refers to the signal ratio; note: potency is the fitted concentration of half-maximal effect; % is set by controls: 0 for no effect and ±100 for the full control effect
Target sequence (Q9NR56 whole entry, looked up): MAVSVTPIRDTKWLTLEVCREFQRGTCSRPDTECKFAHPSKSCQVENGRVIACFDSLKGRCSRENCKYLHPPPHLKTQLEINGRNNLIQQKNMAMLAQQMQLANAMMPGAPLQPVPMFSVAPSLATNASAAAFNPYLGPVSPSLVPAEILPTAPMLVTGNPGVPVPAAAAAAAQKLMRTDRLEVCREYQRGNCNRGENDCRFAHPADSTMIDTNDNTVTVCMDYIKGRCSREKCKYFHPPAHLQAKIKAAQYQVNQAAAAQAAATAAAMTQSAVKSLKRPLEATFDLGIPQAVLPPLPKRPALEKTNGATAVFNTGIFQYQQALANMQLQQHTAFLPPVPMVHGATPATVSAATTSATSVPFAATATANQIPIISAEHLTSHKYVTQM
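His-tagged MBNL1 binding to biotinylated (CUG)12 RNA was measured by TR-FRET using terbium anti-His antibody (0.055 ng/ul final) and streptavidin-XL665 (5 nM final). Compounds were titrated 92 nM to 58 uM; 60 min at room temperature.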
PLK1 PBD inh – inhibitors of human PLK1 polo-box domain binding. Potency, µM, inactives show max response, negative = inhibition, actives largely listed as inhibitors. 360,000 compounds, 2.8% hits. Plk1 PBD binding of FITC phosphopeptide, fluorescence polarization; note: potency is the fitted concentration of half-maximal effect; series mostly up to about 57 µM; % is set by controls: 0 for no effect and ±100 for the full control effect; nearly all actives have a fitted effect of over 65% in size
CBFb RUNX1 block – blocks binding between human CBF-beta and RUNX1; 230,000 tested, under 10 active; Potency, µM (series often up to 59.8 µM), inactives show top-dose activity, negative = inhibition, hits mostly inhibitors; AlphaScreen CBFb-His/RUNX1-biotin binding, biochemical; Q01196+Q13951; note: % of control where 0% means no effect
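CBF-beta (His) and RUNX1 (biotin), 30 nM each; 20 min preassociation; + compound, 15 min; + beads 50 ng each (Ni, streptavidin), 90 min; RT; AlphaScreen read.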
TbPYK confirm – confirmation of Trypanosoma brucei pyruvate kinase inhibitors | Potency, µM (titrated, usually from 76.9 µM), for inactives: at the highest dose activity change, negative = inhibition, most hits filed as inhibitors | shares compounds with PLK1 PBD inh | recombinant TbPYK, Kinase-Glo ATP luminescence | 890 compounds, 67% hits; note: potency is the fitted concentration of half-maximal effect; % is set by controls: 0 for no effect and ±100 for the full control effect; nearly all actives have a fitted effect of over 70% in size
TbPYK ADP-Glo – orthogonal confirmation of Trypanosoma brucei pyruvate kinase inhibitors; AID 720584; shares compounds with PLK1 PBD inh; 890 compounds, 62% hits; Potency, µM (highest dose often 76.9 µM), inactives show top-dose activity change, negative = inhibition, usual class: inhibitors; recombinant TbPYK, ADP-Glo luminescence, 60 min; note: potency is the fitted concentration of half-maximal effect; % is set by controls: 0 for no effect and ±100 for the full control effect; nearly all actives have a fitted effect of over 75% in size
Numbers without * were called inactive; i = inactive; u = inconclusive; x = not tested or not shown. Unless noted, calls come from the whole dose curve; as a rule, active = well fitted curve in the direction sought with a large enough effect; inconclusive = small, poorly fitted or top-dose-only effect, or another doubt; inactive = no such curve, though single readings can be large; an effect the other way counts as inactive or inconclusive.

SMILES	VDR inh	KCNH2 3.1 block	hERG WT inh	MBNL1-CUG inh	PLK1 PBD inh	CBFb RUNX1 block	TbPYK confirm	TbPYK ADP-Glo
COc1ccc(NC(=O)CN2CCCCC2)cc1	-0.2%	-27.5	-3.4	0.8%	0.1%	9.1%	x	x
Cc1ccc(CNC(=O)c2c[nH]n3c(=O)c(Cc4ccc(Cl)cc4)c(C)nc23)cc1	-8.5%	x	x	x	x	x	x	x
O=C(CSc1ccc(-c2ccco2)nn1)c1ccc(F)cc1	u	-3.1	13.3	29.3%	u	u	25.1µM*	31.6µM*
COc1ccc(O)c(/C=c2/sc3nc4cc(C)c(C)cc4n3c2=O)c1	u	5.7	-14.1	u	10.6µM*	-17.9%	10µM*	11.2µM*
COc1ccc(OC)c(C2CC(=O)N3CN(c4cccc(Cl)c4)CSC3=C2C#N)c1 (stereo unspecified)	50.1µM*	5.4	-5.6	7.1%	-8.2%	-0.6%	u	39.8µM*
S=c1[nH]nc(-c2cc(-c3ccccn3)nc3ccccc23)o1	-21.9%	12.7	5.9	15.3%	u	-2.2%	x	x
Brc1ccc2ncnc(NCc3ccco3)c2c1	5.7%	-2.0	-2.2	-0.6%	-4.5%	-4.7%	x	x
O=C1CSC(=S)N1N=Cc1ccccc1O	u	13.9	-18.4	x	13.4µM*	x	12.6µM*	12.6µM*
COC[C@H]1OC=C[C@@H](OC)[C@@H]1OC	3.3%	x	x	x	x	-7.1%	x	x
COc1ccc(C(=O)CSc2nnc(-c3ccco3)c(-c3ccco3)n2)cc1	-20.2%	34.6	-6.2	18.5%	26.7µM*	x	25.1µM*	35.5µM*
O=C(Cn1c(=O)n(Cc2ccc(C(=O)NCc3ccc4c(c3)OCO4)cc2)c(=O)c2ccccc21)Nc1ccc(F)cc1F	1.9%	x	x	x	x	x	x	x
CCCCOc1ccc(NC(=O)CCSc2nccn2C)cc1	-1.5%	-2.8	28.0	-2.2%	-0.6%	-6.6%	2µM*	2.24µM*
CCN1C(=O)/C(=C/C=C2/Sc3ccc4ccccc4c3N2CCO)SC1=S	2.8%	2.8	-16.2	x	-8.5%	-7.9%	15.8µM*	u
O=C(/C=C/c1c(C(=O)O)[nH]c2cc(Cl)cc(Cl)c12)Nc1ccccc1	x	x	x	x	x	6.4%	x	x
NC(=O)CSc1nnc(-c2cccc(S(=O)(=O)N3CCOCC3)c2)n1C1CCCCCC1	u	-2.8	-0.7	5.1%	2.99µM*	-2.6%	-12.8%	-19.3%
CN(C)S(=O)(=O)N(CC(=O)NCc1ccccc1)c1ccccc1	5.9%	-5.6	14.5	3.7%	-10.0%	4.4%	x	x
CCN(CC)c1ccc(C(=C2C=CC(=[N+](CC)CC)C=C2)c2ccc(N(CC)CC)cc2)cc1	u	2.1	-4.0	x	29.9µM*	x	22.4µM*	14.2%
CCOc1ccc(NCc2cccn2-c2nnc(N3CCC(C(=O)NCCc4ccc(OC)c(OC)c4)CC3)s2)cc1	-14.1%	x	x	x	x	x	x	x
O=C(O)c1ccc2nc3c(nc2c1)-c1ccccc1C3=O	u	3.7	-8.4	u	29.9µM*	11.2%	20µM*	u
CCOC(=O)CCc1c(C)nc(SCCCn2c(=O)[nH]c3ccccc32)c(C#N)c1C	7.2%	-7.0	-15.6	10.3%	-15.5%	5.5%	5.62µM*	14.1µM*
COc1cccc(C(=O)Nc2c3c(nn2-c2ccc(Cl)cc2)CS(=O)(=O)C3)c1	15.6%	x	x	x	x	x	x	x
CCn1c(C(=O)N2CCCC(C(=O)NCCc3ccc(C)cc3)C2)cc2sccc21 (stereo unspecified)	-0.3%	-13.4	3.5	2.4%	0.5%	-2.5%	15.8µM*	31.6µM*
O=S(=O)(c1ccc2nc(-c3ccco3)c(-c3ccco3)nc2c1)N1CCOCC1	-23.1%	-1.4	-8.0	u	u	x	20µM*	25.1µM*
COc1ccccc1-c1nnc2n1N=C(c1c(OC)cccc1OC)CS2	x	x	x	x	x	-1.4%	x	x
CCOC(=O)C(=O)Nc1nnc2n1CCS2	-11.3%	x	x	x	x	x	x	x
SMILES	VDR inh	KCNH2 3.1 block	hERG WT inh	MBNL1-CUG inh	PLK1 PBD inh	CBFb RUNX1 block	TbPYK confirm	TbPYK ADP-Glo
O=C(O)c1cccc(N2C(=O)C=CC2=O)c1	x	14.3	-8.7	x	11.9µM*	x	25.1µM*	35.5µM*
CCn1nc(C)c2c(-c3ccccc3)cc(=O)n(C(C)C(=O)NCc3ccc(C)cc3)c21 (stereo unspecified)	5.9%	x	x	x	x	x	x	x
COc1ccc(-c2nc3cnc(OCc4ccccc4)nc3n(CCC#N)c2=O)cc1	-12.8%	x	x	x	x	x	x	x
COc1ccc(OC)c(C2CC(=O)N3CN(c4cccc(Cl)c4C)CSC3=C2C#N)c1 (stereo unspecified)	31.6µM*	-1.5	5.6	15.7%	u	-10.2%	15.8µM*	7.94µM*
O=C(CSc1cccc2cccnc12)N1CCCC1	-16.7%	7.3	-0.1	20.0%	2.99µM*	x	u	u
Cc1ccc(C)c(Cn2c(=O)n(-c3ccc(F)cc3)c(=O)c3sc4ccccc4c32)c1	-0.3%	x	x	x	x	x	x	x
CNC(=O)C1CCC(Cn2c(=O)c3sccc3n(CC(=O)Nc3ccc(C)c(F)c3)c2=O)CC1 (stereo unspecified)	1.6%	x	x	x	x	x	x	x
COc1ccc(Br)cc1CNC(=O)c1cc(=O)[nH]c2ccc(S(=O)(=O)N3CCCCC3)cc12	2.6%	x	x	x	x	x	x	x
COc1cccc(C(c2c(O)nc(SC)n(C)c2=O)c2c(O)nc(SC)n(C)c2=O)c1	9.6%	-7.7	-1.4	-8.1%	-26.5%	4.5%	x	x
CC(=O)Nc1ccc(C(=O)CSc2nnc(-c3ccc(O)cc3)n2CC2CCCO2)cc1 (stereo unspecified)	-2.8%	11.1	3.1	-17.2%	-17.2%	2.1%	15.8µM*	u
CN(C)C1CCN(CCCOc2ccc(-c3ccc(C#N)cc3)cc2)C1 (stereo unspecified)	-15.4%	x	x	x	x	-0.5%	x	x
COc1cc(C(=O)Nc2ccc(-c3cc(C(F)(F)F)nn3-c3ccccc3)cc2)cc(OC)c1OC	-11.6%	x	x	x	x	x	x	x
CCOC(=O)c1ccc2c(c1)C1C=CCC1C(C(=O)OCC)N2 (stereo unspecified)	-3.2%	-10.3	5.3	u	-17.3%	x	-26.7%	-16.2%
COc1ccc(N=C(NN)c2ccc3ccccc3n2)cc1	-27.4%	11.6	1.2	1.6%	11.9µM*	-7.9%	12.6µM*	u

Screening data as filed in PubChem.
